PubChem BioAssay
The source made the active and inactive calls. Unless noted, no rule for the calls is given here.

Columns and labels:
[1] = compound effects on lung adenocarcinoma cell viability – A549, calcein-AM fluorescence, 48 h, basal, profiling panel (AID 1162); settings: higher = more signal; also: test concentration not given here
[2] = compound effects on differentiated 3T3-L1 adipocyte viability – cell-based, 3T3-L1 adipocytes, calcein-AM fluorescence, 48 h, basal, profiling panel (AID 1163); settings: 3T3-L1 adipocytes viability, higher = more signal; also: test concentration not given here
[3] = compound effects on hepatocellular carcinoma cell viability – HepG2, calcein-AM fluorescence, 48 h, basal, profiling panel (AID 1164); settings: higher = more signal; also: test concentration not given here
[4] = compound effects on multiple myeloma cell viability – MM1S, calcein-AM fluorescence, 48 h, basal, profiling panel (AID 1165); settings: higher = more signal;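 also: viability of MM1S multiple myeloma cells under basal unstimulated conditions; test concentration not given here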
[5] = calcein-AM signal in unstimulated myeloma cells – cell-based, calcein-AM fluorescence, 48 h, PK04 Diversity Set, profiling panel (AID 1166); settings: RPMI8226 myeloma viability, higher = more signal;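 also: cells grown under basal conditions without added stimulus; test concentration not given here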
[6] = JC-1 mitochondrial signal, unstimulated HepG2 cells – cell-based, JC-1 fluorescence, 24 h, 100 nL compound, profiling panel (AID 1167); settings: HepG2 mitochondrial potential, higher = more signal; also: test concentration not given here
[7] = JC-1 mitochondrial signal, unstimulated adipocytes – cell-based, JC-1 fluorescence, 3T3-L1 adipocytes, 24 h, 100 nL compound, profiling panel (AID 1168); settings: JC-1 mitochondrial fluorescence, higher = more signal, called active from +8 up or from −8 down; also: test concentration not given here
[8] = JC-1 mitochondrial signal, unstimulated myeloma cells – cell-based, JC-1 fluorescence, RPMI8226, 24 h, 100 nL compound, profiling panel (AID 1169); settings: JC-1 mitochondrial potential fluorescence, higher = more signal; also: test concentration not given here
[9] = JC-1 mitochondrial signal, unstimulated MM1S myeloma – cell-based, JC-1 fluorescence, 24 h, 100 nL compound, profiling panel (AID 1170); settings: MM1S mitochondrial potential, higher = more signal; also: test concentration not given here
[10] = resazurin metabolic signal in A549 cells – cell-based, resazurin fluorescence, 24 h, PK04 Diversity Set, profiling panel (AID 1171); settings: A549 viability, higher = more signal, called active from +8 up or from −8 down; also: test concentration not given here
[11] = resazurin metabolic signal in HepG2 cells – cell-based, resazurin fluorescence, 24 h, PK04 Diversity Set, profiling panel (AID 1172); settings: HepG2 viability, higher = more signal; also: test concentration not given here
[12] = budding yeast growth changes without added modifier – OD600, strain BY4716, 24 h, basal condition, primary screen (AID 1173); settings: S. cerevisiae BY4716 growth, OD600, 24 h; higher = more signal, called active from +8 up or from −8 down
[13] = viability profiling in MM1S myeloma cells – cell-based, resazurin fluorescence, basal, 24 h, PK04 Diversity Set, profiling panel (AID 1174); settings: higher = more signal, called active from +8 up or from −8 down; also: test concentration not given here
[14] = molecular target: Dihydroorotate dehydrogenase (quinone), mitochondrial (Plasmodium falciparum (isolate 3D7)) (UniProt Q08210); assay: inhibition of P. falciparum DHODH – biochemical, C-terminal His tag, absorbance 600 nm, primary screen (AID 1175); settings: PfDHODH enzyme, DCIP absorbance 600 nm; higher = more signal, called active from +8 up or from −8 down;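 also: recombinant parasite enzyme with a five histidine tag at its C terminus; test concentration not given here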
Dihydroorotate dehydrogenase (quinone), mitochondrial (Plasmodium falciparum (isolate 3D7)), sequence (Q08210 whole entry, looked up): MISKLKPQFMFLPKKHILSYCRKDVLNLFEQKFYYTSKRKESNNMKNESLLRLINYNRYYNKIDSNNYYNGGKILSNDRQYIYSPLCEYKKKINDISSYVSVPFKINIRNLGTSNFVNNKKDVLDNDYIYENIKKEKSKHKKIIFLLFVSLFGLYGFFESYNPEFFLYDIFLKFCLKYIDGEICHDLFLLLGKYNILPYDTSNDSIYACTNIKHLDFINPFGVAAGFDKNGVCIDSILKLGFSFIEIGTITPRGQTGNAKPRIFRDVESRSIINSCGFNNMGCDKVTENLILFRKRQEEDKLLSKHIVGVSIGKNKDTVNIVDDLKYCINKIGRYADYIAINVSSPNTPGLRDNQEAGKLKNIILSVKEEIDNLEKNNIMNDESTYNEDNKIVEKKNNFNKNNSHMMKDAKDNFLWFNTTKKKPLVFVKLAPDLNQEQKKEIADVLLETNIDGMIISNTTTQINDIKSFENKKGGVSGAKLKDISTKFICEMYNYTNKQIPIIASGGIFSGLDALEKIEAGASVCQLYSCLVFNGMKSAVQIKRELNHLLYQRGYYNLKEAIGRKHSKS

[15] = inhibition of PAO1 biofilm formation – strain PAO1, LB-PBS medium, absorbance 600 nm, primary screen (AID 1176); also: test concentration not given here; settings: P. aeruginosa PAO1 growth/biofilm, A600, 12 h; higher = more signal
[16] = growth modulation of vineyard yeast isolate – strain RM11-1a, OD600, basal, 24 h, primary screen (AID 1177);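 also: cultures grown under basal conditions with no added stressor; test concentration not given here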; settings: S. cerevisiae RM11-1a growth, OD600, 24 h; higher = more signal, called active from +8 up or from −8 down
[17] = growth of efflux-deficient E. coli DRC39 – strain DRC39, OD650, 24 h, E. coli filamentation inducers, primary screen (AID 1178);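 also: growth measured as culture turbidity by optical density at 650 nm; test concentration not given here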; settings: E. coli DRC39 acrAB, higher = more signal, called active from +8 up or from −8 down
[18] = growth of efflux-deficient E. coli DRC39 – strain DRC39, OD650, 48 h, E. coli filamentation inducers, primary screen (AID 1179);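 also: screen aims at cell division blockers that make cells filament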; settings: E. coli DRC39 delta-acrAB growth, higher = more signal, called active from +8 up or from −8 down
[19] = viability profiling in RPMI8226 myeloma cells – cell-based, resazurin fluorescence, basal, 24 h, PK04 Diversity Set, profiling panel (AID 1180); settings: higher = more signal;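 also: RPMI8826 multiple myeloma cell line at 5000 cells per well; test concentration not given here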
[20] = molecular target: E3 ubiquitin-protein ligase XIAP (Homo sapiens) (UniProt P98170); assay: small molecules binding XIAP protein – biophysical, small-molecule microarray, fluorescence 635 nm, primary screen (AID 1181); settings: higher = more signal;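 also: score merges 667 nm emission and signal to noise over triplicate slides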
E3 ubiquitin-protein ligase XIAP (Homo sapiens), sequence (P98170 whole entry, looked up): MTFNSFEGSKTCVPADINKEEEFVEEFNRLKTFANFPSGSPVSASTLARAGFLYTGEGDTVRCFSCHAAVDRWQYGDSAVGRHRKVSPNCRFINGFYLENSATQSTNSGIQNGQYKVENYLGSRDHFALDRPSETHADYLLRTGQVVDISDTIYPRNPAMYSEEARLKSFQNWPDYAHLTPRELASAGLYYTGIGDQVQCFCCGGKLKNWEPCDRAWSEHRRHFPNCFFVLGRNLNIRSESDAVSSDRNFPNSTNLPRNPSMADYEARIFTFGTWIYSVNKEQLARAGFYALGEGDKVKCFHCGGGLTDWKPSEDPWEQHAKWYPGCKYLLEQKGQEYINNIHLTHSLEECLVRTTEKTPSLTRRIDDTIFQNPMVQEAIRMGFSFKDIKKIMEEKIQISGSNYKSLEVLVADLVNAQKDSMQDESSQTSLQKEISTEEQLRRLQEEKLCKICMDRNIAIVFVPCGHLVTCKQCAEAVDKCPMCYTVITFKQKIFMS

SMILES	z-score [1]	z-score [2]	z-score [3]	z-score [4]	z-score [5]	z-score [6]	z-score [7]	z-score [8]	z-score [9]	z-score [10]	z-score [11]	z-score [12]	z-score [13]	composite z-score [14]	z-score [15]	z-score [16]	z-score [17]	z-score [18]	z-score [19]	composite z-score [20]
CCc1cccc(NC(=O)O[C@H]2[C@H](OC(=O)Nc3ccccc3-c3ccccc3)[C@H](OC(=O)Nc3ccccc3-c3ccccc3)[C@@H](OC)O[C@@H]2CO)c1	-2.01	-0.228	-1.7	-1.62	-0.201	-0.812	-0.398 (inactive)	-0.841	-1	-0.684 (inactive)	0.235	0.371 (inactive)	-0.444 (inactive)	-0.371 (inactive)	0.537 (inactive)	2.19 (inactive)	-1.34 (inactive)	-1.66 (inactive)	-0.254	0.146
CN(C)CCCCNC(=O)[C@H]1C[C@H]2C(=O)N[C@@H](CCCCN(C)C)C(=O)N2[C@H]1c1ccc(O)cc1	0.897	0.613	0.218	0.428	1.26	0.754	0.903 (inactive)	-0.623	-0.379	1.2 (inactive)	0.828	-1.95 (inactive)	0.419 (inactive)	0.245 (inactive)	0.655 (inactive)	-1.52 (inactive)	1.12 (inactive)	1.67 (inactive)	1.82	-0.127
[N-]=[N+]=NCc1ccccc1C[C@@]1(C(=O)NCCN2CCOCC2)N=C(c2ccc(OCCCO)cc2)O[C@@H]1c1ccccc1	0.0171	-0.221	-1.04	-2.72	-1.99	-0.3	0.556 (inactive)	-1.18	-0.956	-0.112 (inactive)	-0.419	-2.05 (inactive)	-0.909 (inactive)	0.742 (inactive)	-0.0025 (inactive)	-0.411 (inactive)	0.594 (inactive)	-0.959 (inactive)	-1.02	0.0297
CS(=O)(=O)CCOC(=O)C1=CC(CCCO)=CC(C2CC2)N(Cc2sc3ccccc3c2Cl)C=C1C(=O)OCCS(C)(=O)=O (stereo not given)	-0.768	0.968	-0.344	-3.24	-3.05	1.67	0.182 (inactive)	-0.843	-1.27	0.459 (inactive)	-0.0631	-6.21 (inactive)	-0.548 (inactive)	-0.559 (inactive)	0.0478 (inactive)	0.155 (inactive)	0.564 (inactive)	0.156 (inactive)	-0.541	0.431
CN1C(=O)C2C=CC(C(O)c3ccc([N+](=O)[O-])cc3)N(Nc3ccccc3)C2C1=O (stereo not given)	-1.06	-1.33	-0.581	0.13	-0.772	-1.05	-1.92 (inactive)	-0.199	-0.522	-1.36 (inactive)	-1.83	-1.21 (inactive)	-1.03 (inactive)	0.003 (inactive)	1.1 (inactive)	0.114 (inactive)	-0.987 (inactive)	-1.16 (inactive)	-1.44	-0.0476
Cc1ccc(N2C(=O)c3ccccc3[C@@H](C(=O)NCCN3CCOCC3)[C@@H]2c2ccc(CO)cc2)nc1	-0.619	0.112	-0.45	0.128	0.0765	-0.274	0.111 (inactive)	-0.171	0.235	0.444 (inactive)	0.925	0.473 (inactive)	0.544 (inactive)	0.434 (inactive)	-0.618 (inactive)	0.537 (inactive)	0.193 (inactive)	0.663 (inactive)	0.547	0.0095
O=C(NCC(F)(F)F)[C@@H]1c2ccccc2C(=O)N(Cc2cc(C(F)(F)F)cc(C(F)(F)F)c2)[C@H]1c1ccc(CO)cc1	0.964	-0.0843	1.42	-0.202	1.07	1.95	1.36 (inactive)	0.801	-0.626	0.651 (inactive)	0.0606	1.26 (inactive)	0.885 (inactive)	0.398 (inactive)	-0.0249 (inactive)	0.378 (inactive)	0.783 (inactive)	1.41 (inactive)	1.1	0.295
